In PubChem BioAssay (EPA / NIEHS):
Activity calls are given as the source filed them. Rule for the calls: active = hit-call score of the fitted dose curve at least 0.9, where 1 is the maximum; inactive = score below 0.9.

Legend:
Conditions in all cases: mRNA level, 48 h; actives raise or lower the signal
[1] = read-out: Cytochrome P450 (CYP2B6), CYP2B6 (gene 1555); experiment: LTEA_HepaRG_CYP2B6: Life Technologies and Expression Analysis (LTEA) Assay for Cytochrome P450 (CYP2B6) using HepaRG (AID 2283481)
Method in brief: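 Differentiated human HepaRG cells in serum-free induction medium, dosed in duplicate for 48 h over 8 half-log concentrations topping at 100 uM (0.5% DMSO). CYP2B6 mRNA measured by TaqMan qRT-PCR, normalized to ACTB, GAPDH, POLR2A; bidirectional fit versus DMSO.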

[2] = read-out: Cytochrome P450 2C19 (Homo sapiens) (UniProt P33261); experiment: LTEA_HepaRG_CYP2C19: Life Technologies and Expression Analysis (LTEA) Assay for CYP2C19 using HepaRG (AID 2283482)
Method in brief: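 Differentiated HepaRG cells in serum-free induction medium exposed 48 h in duplicate, 8 concentrations from 100 uM by half-log steps in 0.5% DMSO. CYP2C19 mRNA measured by TaqMan qRT-PCR, normalized to ACTB, GAPDH, POLR2A. Bidirectional fit versus DMSO.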

CYP2C8 (gene 1558) = experiment: LTEA_HepaRG_CYP2C8: Life Technologies and Expression Analysis (LTEA) Assay for CYP2C8 using HepaRG (AID 2283483)
Method in brief: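 Differentiated HepaRG cells in serum-free induction medium exposed 48 h in duplicate to 8 half-log concentrations from 100 uM in 0.5% DMSO. CYP2C8 mRNA by qRT-PCR normalized to ACTB, GAPDH, POLR2A; bidirectional fit versus DMSO.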

CYP2C9 (gene 1559) = experiment: LTEA_HepaRG_CYP2C9: Life Technologies and Expression Analysis (LTEA) Assay for CYP2C9 using HepaRG (AID 2283484)
Method in brief: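 Differentiated human HepaRG cells in serum-free induction medium were exposed 48 h to chemicals in 8-point half-log series from 100 uM (0.5% DMSO), in duplicate. CYP2C9 mRNA was measured by qRT-PCR, normalized to ACTB/GAPDH/POLR2A, with bidirectional fitting versus DMSO.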

CYP2E1 (gene 1571) = experiment: LTEA_HepaRG_CYP2E1: Life Technologies and Expression Analysis (LTEA) Assay for CYP2E1 using HepaRG (AID 2283485)
Method in brief: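 HepaRG cells in serum-free induction medium exposed 48 h to test chemicals, 8 half-log concentrations up to 100 uM in 0.5% DMSO, duplicate. CYP2E1 mRNA by qRT-PCR, normalized to ACTB, GAPDH, POLR2A; bidirectional fit versus DMSO.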

CYP4A11 (gene 1579) = experiment: LTEA_HepaRG_CYP4A11: Life Technologies and Expression Analysis (LTEA) Assay for CYP4A11 using HepaRG (AID 2283486)
Method in brief: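 Differentiated HepaRG cells, 48 h after plating, exposed in duplicate for 48 h to 8 half-log concentrations up to 100 uM in 0.5% DMSO in serum-free induction medium. CYP4A11 mRNA measured by TaqMan qRT-PCR, normalized to ACTB, GAPDH and POLR2A.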

[3] = read-out: Cytochrome P450 3A4 (Homo sapiens) (UniProt P08684); experiment: LTEA_HepaRG_CYP3A4: Life Technologies and Expression Analysis (LTEA) Assay for CYP3A4 using HepaRG (AID 2283487)
Method in brief: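 In a human hepatic line (HepaRG), duplicate wells were treated 48 h with up to 100 uM chemical in half-log dilutions. Endpoint: CYP3A4 mRNA induction or loss relative to 0.5% DMSO vehicle, by qRT-PCR.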

[4] = read-out: DNA damage-inducible transcript 3 (DDIT3), DDIT3 (gene 1649); experiment: LTEA_HepaRG_DDIT3: Life Technologies and Expression Analysis (LTEA) Assay for DNA damage-inducible transcript 3 (DDIT3) using HepaRG (AID 2283488)
Method in brief: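 Differentiated human HepaRG cells in serum-free induction medium were exposed in duplicate for 48 h to 8 concentrations (top 100 uM, half-log steps, 0.5% DMSO). DDIT3 mRNA measured by TaqMan qRT-PCR, normalized to ACTB/GAPDH/POLR2A; bidirectional fit versus DMSO.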

[5] = read-out: Pro-epidermal growth factor (Homo sapiens) (UniProt P01133); experiment: LTEA_HepaRG_EGF: Life Technologies and Expression Analysis (LTEA) Assay for Epidermal growth factor (EGF) using HepaRG (AID 2283489)
Method in brief: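 HepaRG cells (~100,000/well, 48 h pre-culture) exposed in duplicate for 48 h in serum-free induction medium to 8 half-log concentrations up to 100 uM in 0.5% DMSO. EGF mRNA by qRT-PCR, normalized to ACTB/GAPDH/POLR2A; bidirectional fit versus DMSO.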

[6] = read-out: Early growth response protein 1 (EGR1) transcription factor, EGR1 (gene 1958); experiment: LTEA_HepaRG_EGR1: Life Technologies and Expression Analysis (LTEA) Assay for Early growth response protein 1 (EGR1) transcription factor using HepaRG (AID 2283490)
Method in brief: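 Differentiated HepaRG cells in serum-free induction medium exposed 48 hours, duplicate, to 8 half-log concentrations up to 100 uM in 0.5% DMSO. EGR1 mRNA measured by TaqMan qRT-PCR, normalized to ACTB, GAPDH, POLR2A; bidirectional fit versus DMSO.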

[7] = read-out: Ezrin (EZR), EZR (gene 7430); experiment: LTEA_HepaRG_EZR: Life Technologies and Expression Analysis (LTEA) Assay for Ezrin (EZR) using HepaRG (AID 2283491)
Method in brief: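 Gain or loss of EZR mRNA is scored relative to 0.5% DMSO in human HepaRG cultures treated 48 h with test chemicals in duplicate, eight half-log concentrations from 100 uM.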

[8] = read-out: Cytochrome P450 3A7 (Homo sapiens) (UniProt P24462); experiment: LTEA_HepaRG_CYP3A7: Life Technologies and Expression Analysis (LTEA) Assay for CYP3A7 using HepaRG (AID 2283492)
Method in brief: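 Differentiated HepaRG cells in serum-free induction medium exposed 48 h in duplicate to 8-point half-log series from 100 uM top in 0.5% DMSO. CYP3A7 mRNA by qRT-PCR, normalized to ACTB/GAPDH/POLR2A, bidirectional fit versus DMSO.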

CYP3A5 (gene 1577) = experiment: LTEA_HepaRG_CYP3A5: Life Technologies and Expression Analysis (LTEA) Assay for CYP3A5 using HepaRG (AID 2283493)
Method in brief: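 Differentiated HepaRG cells in serum-free induction medium were dosed 48 h with test chemicals (8-point half-log series, top 100 uM, 0.5% DMSO, duplicate). CYP3A5 mRNA measured by qRT-PCR, normalized to ACTB, GAPDH, POLR2A; bidirectional fit versus DMSO.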

[9] = read-out: Fatty Acid-Binding Protein 1 (FABP1), FABP1 (gene 2168); experiment: LTEA_HepaRG_FABP1: Life Technologies and Expression Analysis (LTEA) Assay for Fatty Acid-Binding Protein 1 (FABP1) using HepaRG (AID 2283494)
Method in brief: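 Differentiated human HepaRG cells exposed 48 h in serum-free induction medium to eight half-log concentrations up to 100 uM (0.5% DMSO), duplicate. FABP1 mRNA by qRT-PCR, normalised to ACTB, GAPDH, POLR2A; bidirectional fitting against DMSO.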

[10] = read-out: Cytochrome P450 4A22 (Homo sapiens) (UniProt Q5TCH4); experiment: LTEA_HepaRG_CYP4A22: Life Technologies and Expression Analysis (LTEA) Assay for Cytochrome P450 4A22 (CYP4A22) using HepaRG (AID 2283495)
Method in brief: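 Differentiated HepaRG cells in serum-free induction medium exposed 48 h in duplicate to eight half-log concentrations up to 100 uM in 0.5% DMSO. CYP4A22 mRNA quantified by TaqMan qRT-PCR, normalized to ACTB, GAPDH and POLR2A; bidirectional fit versus DMSO.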

[11] = read-out: Cytochrome P450 7A1 (Homo sapiens) (UniProt P22680); experiment: LTEA_HepaRG_CYP7A1: Life Technologies and Expression Analysis (LTEA) Assay for Cytochrome P450 7A1 (CYP7A1) using HepaRG (AID 2283496)
Method in brief: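 Gene expression endpoint in human HepaRG liver cells treated for 48 h with test chemicals (up to 100 uM, 0.5% DMSO). Values come from bidirectional concentration-response fitting versus DMSO.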

[12] = read-out: Glutathione S-Transferase (GSTA2), GSTA2 (gene 2939); experiment: LTEA_HepaRG_GSTA2: Life Technologies and Expression Analysis (LTEA) Assay for Glutathione S-Transferase (GSTA2) using HepaRG (AID 2283497)
Method in brief: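 Differentiated human HepaRG cells were exposed in duplicate for 48 h in serum-free induction medium, 8 points from 100 uM top in half-log steps, 0.5% DMSO. GSTA2 mRNA was measured by TaqMan qRT-PCR, normalized to ACTB, GAPDH and POLR2A; bidirectional fit versus DMSO.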

[13] = read-out: Glutamate-cysteine ligase catalytic (GCLC), GCLC (gene 2729); experiment: LTEA_HepaRG_GCLC: Life Technologies and Expression Analysis (LTEA) Assay for Glutamate-cysteine ligase catalytic (GCLC) using HepaRG (AID 2283498)
Method in brief: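 Differentiated HepaRG cells exposed 48 h in serum-free induction medium, eight-point half-log series topping at 100 uM in 0.5% DMSO, duplicates. GCLC mRNA by qRT-PCR normalized to ACTB, GAPDH and POLR2A, fitted bidirectionally versus DMSO.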

[14] = read-out: growth arrest and DNA damage 45 (GADD45G), GADD45G (gene 10912); experiment: LTEA_HepaRG_GADD45G: Life Technologies and Expression Analysis (LTEA) Assay for growth arrest and DNA damage 45 (GADD45G) using HepaRG (AID 2283499)
Method in brief: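 Differentiated human HepaRG cells, 48 h post-plating, exposed 48 h in serum-free induction medium to 8 half-log concentrations (top 100 uM, 0.5% DMSO) in duplicate. GADD45G mRNA measured by Fluidigm TaqMan qRT-PCR, normalized to ACTB, GAPDH, POLR2A; bidirectional fit versus DMSO.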

[15] = read-out: Glutamate-cysteine ligase regulatory (GCLM), GCLM (gene 2730); experiment: LTEA_HepaRG_GCLM: Life Technologies and Expression Analysis (LTEA) Assay for Glutamate-cysteine ligase regulatory (GCLM) using HepaRG (AID 2283500)
Method in brief: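 Differentiated human HepaRG cells exposed 48 h in serum-free induction medium to 8-point half-log concentrations (top 100 uM, 0.5% DMSO), in duplicate. GCLM mRNA quantified by qRT-PCR, normalized to ACTB, GAPDH, POLR2A; bidirectional fitting versus DMSO.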

Measured: AC50

Sequence of Cytochrome P450 3A7 (Homo sapiens) (P24462 whole entry, looked up): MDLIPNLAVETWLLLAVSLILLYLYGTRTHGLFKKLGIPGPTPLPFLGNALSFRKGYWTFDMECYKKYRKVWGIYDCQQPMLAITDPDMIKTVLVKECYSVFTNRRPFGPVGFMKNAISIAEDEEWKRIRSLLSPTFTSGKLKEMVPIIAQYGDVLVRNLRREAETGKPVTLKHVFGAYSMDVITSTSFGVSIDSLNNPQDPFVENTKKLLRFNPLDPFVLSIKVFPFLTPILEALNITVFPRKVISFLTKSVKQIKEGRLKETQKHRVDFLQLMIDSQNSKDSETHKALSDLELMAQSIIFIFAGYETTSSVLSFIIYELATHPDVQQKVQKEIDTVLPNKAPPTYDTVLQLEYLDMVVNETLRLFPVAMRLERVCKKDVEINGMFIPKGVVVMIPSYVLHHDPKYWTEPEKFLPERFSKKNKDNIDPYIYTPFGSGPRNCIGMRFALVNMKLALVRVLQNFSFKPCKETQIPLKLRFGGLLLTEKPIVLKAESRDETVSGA
Sequence of Cytochrome P450 2C19 (Homo sapiens) (P33261 whole entry, looked up): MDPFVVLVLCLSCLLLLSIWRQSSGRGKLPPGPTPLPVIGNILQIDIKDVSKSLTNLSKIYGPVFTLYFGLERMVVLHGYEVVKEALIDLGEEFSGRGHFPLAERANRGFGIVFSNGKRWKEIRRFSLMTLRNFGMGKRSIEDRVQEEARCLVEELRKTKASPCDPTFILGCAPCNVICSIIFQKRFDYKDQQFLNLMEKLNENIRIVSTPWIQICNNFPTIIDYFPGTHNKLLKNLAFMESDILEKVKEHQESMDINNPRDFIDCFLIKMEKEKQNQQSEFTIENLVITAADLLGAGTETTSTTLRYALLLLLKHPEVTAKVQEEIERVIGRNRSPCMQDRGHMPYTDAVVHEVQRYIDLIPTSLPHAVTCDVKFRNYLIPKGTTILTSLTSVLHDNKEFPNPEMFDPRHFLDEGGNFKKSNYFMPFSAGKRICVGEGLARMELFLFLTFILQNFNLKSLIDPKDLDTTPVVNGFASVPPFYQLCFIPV
Sequence of Cytochrome P450 3A4 (Homo sapiens) (P08684 whole entry, looked up): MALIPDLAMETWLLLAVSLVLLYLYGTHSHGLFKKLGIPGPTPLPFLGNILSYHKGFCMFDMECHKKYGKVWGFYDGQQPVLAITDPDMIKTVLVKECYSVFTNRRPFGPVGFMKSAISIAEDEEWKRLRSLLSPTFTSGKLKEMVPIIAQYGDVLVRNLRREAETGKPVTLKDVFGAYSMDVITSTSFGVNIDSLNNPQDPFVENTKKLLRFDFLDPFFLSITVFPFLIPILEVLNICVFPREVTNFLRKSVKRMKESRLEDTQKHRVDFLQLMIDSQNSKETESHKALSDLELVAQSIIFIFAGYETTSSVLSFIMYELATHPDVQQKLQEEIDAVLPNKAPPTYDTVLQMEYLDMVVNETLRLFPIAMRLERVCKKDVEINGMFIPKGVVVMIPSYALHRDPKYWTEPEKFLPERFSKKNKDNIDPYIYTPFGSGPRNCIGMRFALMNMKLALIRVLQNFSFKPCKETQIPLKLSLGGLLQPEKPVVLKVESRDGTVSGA

COC(=O)C(C)Oc1ccc(Oc2ccc(Cl)cc2Cl)cc1 (stereo not given)
active: [2] 29.4 µM | CYP2E1 (gene 1571) 50 µM | CYP4A11 (gene 1579) 12.7 µM | [8] 27.3 µM | [10] 12.7 µM | [12] 74.4 µM
inactive: all other assays above

CCOC(=O)CC(SP(=S)(OC)OC)C(=O)OCC (stereo not given)
active: [1] 50 µM
inactive: all other assays above
